Experimental data from PubChem BioAssay (NCATS).
Entries with a potency or affinity are not part of this list. Activity calls are given as the source filed them. No rule for the calls is given here.

conditions: Ebola virus entry assay, green fluorescence channel
Also: 0% is about no effect.

Q: With CN(C)C(=O)Oc1ccc[n+](C)c1 as the compound, how does the efficacy read?
A: 18% (inactive)

Q: With CN1CCC(O)(c2ccc(F)cc2)C(C(=O)c2ccc(F)cc2)C1 (centres undefined) as the compound, how does the efficacy read?
A: 22.6% (inactive)

Q: Which efficacy does the source give for CCCCCN(CCCOC)C(=O)C(CCC(=O)O)NC(=O)c1ccc(Cl)c(Cl)c1 (centres undefined) here?
A: -27.8% (inactive)

Q: With O=C(Cn1ccnc1[N+](=O)[O-])NCc1ccccc1 as the compound, how does the efficacy read?
A: -10.1% (inactive)

Q: With COc1cc(C)c(Cc2cnc(N)nc2N)cc1OC as the compound, how does the efficacy read?
A: -5.94% (inactive)

Q: Which efficacy does the source give for Cc1onc(-c2ccccc2)c1-c1ccc(S(N)(=O)=O)cc1 here?
A: 21% (inactive)

Q: Which efficacy does the source give for Nc1cc(C(Cl)=C(Cl)Cl)c(S(N)(=O)=O)cc1S(N)(=O)=O here?
A: -15.2% (inactive)

Q: Which efficacy does the source give for CCOC(=O)c1ccc(OCCN2C[C@H](O)[C@@H](O)[C@H](O)[C@H]2CO)cc1 here?
A: -12.9% (inactive)

Q: For O=C(O)COc1nn(Cc2ccccc2)c2ccccc12, which efficacy is on record?
A: -8.45% (inactive)

Q: With CC(=O)N(c1onc(C)c1C)S(=O)(=O)c1ccc(N)cc1 as the compound, how does the efficacy read?
A: -8.94% (inactive)

Q: With CO[C@@]1(NC(=O)CSCC#N)C(=O)N2C(C(=O)O)=C(CSc3nnnn3C)CS[C@@H]21 as the compound, how does the efficacy read?
A: -13.7% (inactive)

Q: Which efficacy does the source give for COc1ccc(/C(C)=C/C(=O)O)c(OC)c1 here?
A: -13.7% (inactive)

Q: For CCn1cc(C(=O)O)c(=O)c2cnc(N3CCNCC3)nc21, which efficacy is on record?
A: -36.7% (inactive)

Q: With C[n+]1c2cc(N)ccc2cc2ccc(N)cc21 (tested in a mixture with another compound) as the compound, how does the efficacy read?
A: 129% (inactive)

Q: With CC1CCN(CCCC(=O)c2ccc(F)cc2)CC1 as the compound, how does the efficacy read?
A: -14.6% (inactive)

Q: For CCCNC(C)C(=O)Nc1c(C)csc1C(=O)OC (centres undefined), which efficacy is on record?
A: 13% (inactive)

Q: For CO/N=C(/C(=O)N[C@@H]1C(=O)N2C(C(=O)OCOC(=O)C(C)(C)C)=C(C)CS[C@H]12)c1csc(N)n1, which efficacy is on record?
A: -17.1% (inactive)

Q: With CCCc1nn(C)c2c(=O)[nH]c(-c3cc(S(=O)(=O)N4CCN(C)CC4)ccc3OCC)nc12 as the compound, how does the efficacy read?
A: 14.7% (inactive)

Q: Which efficacy does the source give for O=C(O)c1ccc(=O)[nH]c1 here?
A: -14.8% (inactive)

Q: Which efficacy does the source give for O=C(CS(=O)Cc1ccco1)NC/C=C\COc1cc(CN2CCCCC2)ccn1 (centres undefined) here?
A: 29.8% (inactive)

Q: Which efficacy does the source give for Cc1c(C(=O)O)c(O)cc2c1C(=O)c1c(O)c([C@@H]3O[C@H](CO)[C@@H](O)[C@H](O)[C@H]3O)c(O)c(O)c1C2=O here?
A: -19.5% (inactive)

Q: With OC1(c2ccc(Cl)cc2)CCNCC1 as the compound, how does the efficacy read?
A: 19.8% (inactive)

Q: Which efficacy does the source give for C[C@@H]1O[C@@H](OC[C@H]2O[C@@H](Oc3c(-c4ccc(O)c(O)c4)oc4cc(O)cc(O)c4c3=O)[C@H](O)[C@@H](O)[C@@H]2O)[C@H](O)[C@H](O)[C@H]1O here?
A: 21.1% (inactive)

Q: For NC(=O)c1cc[n+](CC2=C(C(=O)[O-])N3C(=O)[C@@H](NC(=O)Cc4cccs4)[C@H]3SC2)cc1, which efficacy is on record?
A: -13.3% (inactive)

Q: With c1ccc2c(c1)CCCC2C1=NCCN1 (centres undefined) as the compound, how does the efficacy read?
A: -12.9% (inactive)

Q: Which efficacy does the source give for CCCC(O)C(CC)CO (centres undefined) here?
A: 14.1% (inactive)

Q: For COc1cc(C(=O)N2CCOCC2)cc(OC)c1OC, which efficacy is on record?
A: -19.5% (inactive)

Q: For Nc1ccc(S(=O)(=O)Nc2ccccn2)cc1, which efficacy is on record?
A: -13.9% (inactive)

Q: Which efficacy does the source give for CC(=O)OC(C)OC(=O)C(C)c1ccc(-c2ccccc2)c(F)c1 (centres undefined) here?
A: -16.8% (inactive)

Q: Which efficacy does the source give for OCc1cccnc1 here?
A: -9.44% (inactive)

Q: With COc1cnc(NS(=O)(=O)c2ccc(N)cc2)nc1 as the compound, how does the efficacy read?
A: -24.4% (inactive)

Q: With O=C(O)CCCC[P+](c1ccccc1)(c1ccccc1)c1ccccc1 as the compound, how does the efficacy read?
A: 19.9% (inactive)

Q: With COC(=O)c1cc(Cl)ccc1NS(=O)(=O)C(F)(F)F as the compound, how does the efficacy read?
A: -9.07% (inactive)

Q: For CC1(C)O[C@H]2CC(=O)OC[C@]23[C@H]2CC[C@@]4(C)[C@H](c5ccoc5)OC(=O)[C@H]5O[C@]54[C@]2(C)C(=O)C[C@@H]13, which efficacy is on record?
A: -20.6% (inactive)

Q: Which efficacy does the source give for N#CSCC(=O)O here?
A: -33.9% (inactive)

Q: With C/C(=N\O)[C@@H](C)NCC(C)(C)CN[C@H](C)/C(C)=N/O as the compound, how does the efficacy read?
A: -29.3% (inactive)

Q: With Nc1ncnc2c1ncn2Cc1c(F)cccc1Cl as the compound, how does the efficacy read?
A: -22.1% (inactive)

Q: For COc1ccc(C(=O)CC(=O)c2ccc(C(C)(C)C)cc2)cc1, which efficacy is on record?
A: -14.9% (inactive)

Q: For CCCCCCCCCCCCCCCC(=O)NCCO, which efficacy is on record?
A: 20.8% (inactive)
